Results on 88 compounds are retold here after article PMC4336329 (PLoS ONE, 2015).

The structures appear in SMILES notation. The campaign covered roughly 310,000 compounds. About 14,000 (4.5%) showed an effect of 50% or more. Effects have a minus sign here. What follows is part of a selection rich in strong results, with near analogues and random picks from the rest.
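Note: peak tail current of the secondary pulse compared with the same well before compound.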

The target of this experiment is human ether-à-go-go-related gene (hERG) potassium channel (human, UniProt Q12809). Put plainly: primary screen, population patch clamp on CHO cells stably expressing hERG; higher = less effect of the substance.
Sequence of human ether-à-go-go-related gene (hERG) potassium channel (Q12809 whole entry, looked up): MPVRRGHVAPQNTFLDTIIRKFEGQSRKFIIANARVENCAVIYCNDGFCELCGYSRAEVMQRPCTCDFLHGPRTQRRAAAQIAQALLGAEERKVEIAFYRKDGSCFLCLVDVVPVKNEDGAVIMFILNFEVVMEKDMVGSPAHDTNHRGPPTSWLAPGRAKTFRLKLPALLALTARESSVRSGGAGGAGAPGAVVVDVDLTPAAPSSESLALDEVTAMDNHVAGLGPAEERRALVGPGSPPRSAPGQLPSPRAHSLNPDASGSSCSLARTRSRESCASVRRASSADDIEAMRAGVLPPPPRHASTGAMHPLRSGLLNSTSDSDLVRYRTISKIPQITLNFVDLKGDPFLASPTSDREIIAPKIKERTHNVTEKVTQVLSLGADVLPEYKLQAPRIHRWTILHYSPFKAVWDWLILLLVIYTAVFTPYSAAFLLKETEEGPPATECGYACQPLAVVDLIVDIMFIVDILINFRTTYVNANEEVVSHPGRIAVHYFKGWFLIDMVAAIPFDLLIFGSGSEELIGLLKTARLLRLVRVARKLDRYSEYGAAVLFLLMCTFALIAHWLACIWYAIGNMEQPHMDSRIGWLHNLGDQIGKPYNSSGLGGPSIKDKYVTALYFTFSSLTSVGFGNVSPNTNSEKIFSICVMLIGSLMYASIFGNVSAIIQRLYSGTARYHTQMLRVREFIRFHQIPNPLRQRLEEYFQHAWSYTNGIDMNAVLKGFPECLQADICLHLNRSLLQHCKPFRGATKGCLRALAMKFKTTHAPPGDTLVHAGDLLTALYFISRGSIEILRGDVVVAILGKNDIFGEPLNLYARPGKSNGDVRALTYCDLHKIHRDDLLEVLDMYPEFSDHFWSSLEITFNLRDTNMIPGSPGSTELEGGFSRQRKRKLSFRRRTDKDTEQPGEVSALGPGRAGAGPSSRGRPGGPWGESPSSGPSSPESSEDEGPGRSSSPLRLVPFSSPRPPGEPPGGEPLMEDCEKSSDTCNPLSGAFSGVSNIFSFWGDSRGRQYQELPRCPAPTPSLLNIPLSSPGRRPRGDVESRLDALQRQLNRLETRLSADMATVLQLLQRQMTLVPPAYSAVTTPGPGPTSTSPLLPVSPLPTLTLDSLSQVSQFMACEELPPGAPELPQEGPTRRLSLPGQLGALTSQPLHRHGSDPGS
As for `O=C(NN1CCOCC1)c1sc2cccc(F)c2c1Cl`, the “hERG current change (%, negative = inhibition) at 10uM” value is given as 9.93%.
As to `Cc1ccc(C(=O)C2CCN(CC(=O)N3CCN(c4ccc(F)cc4)CC3)CC2)cc1`, the “hERG current change (%, negative = inhibition) at 10uM” value is reported as -73.7%.
As to `COc1ccc(CNC(=O)c2ccc3c(=O)n(CCCN4CCCC4=O)c(=S)[nH]c3c2)cc1`, the “hERG current change (%, negative = inhibition) at 10uM” value is 19%.
Turning to `CCOc1ccc(-c2nnc(SCc3nc4ccccc4[nH]3)n2N)cc1`, the “hERG current change (%, negative = inhibition) at 10uM” value is listed as -34.3%.
For `Cc1ccc(C(=O)N2CCCC(N3CCN(c4cccc(C(F)(F)F)c4)CC3)C2)s1` (stereo not shown), the “hERG current change (%, negative = inhibition) at 10uM” value was -51%.
The result for `COc1ccc(-n2nc(C(=O)NCC(=O)NCCCN3CC(C)CC(C)C3)c3ccccc3c2=O)cc1Cl` (stereo not shown) reads -62.3%.
The value for `COc1ccc(C(=O)CCC(=O)Nc2ccc(Cl)cc2)cc1` was 11.2%.
The result for `O=C(Nc1cccc2ccccc12)/C(=C/c1ccc([N+](=O)[O-])cc1)NC(=O)c1ccccc1` reads -55.6%.
Consider `Cn1c(=O)n(C)c2cc([N+](=O)[O-])c(N3CCNCC3)cc21`, for which the “hERG current change (%, negative = inhibition) at 10uM” value is 5.58%.
In the case of `Cc1cccc(C)c1NS(=O)(=O)c1ccc(NC(=O)c2ccc(Cl)c([N+](=O)[O-])c2)cc1`, the “hERG current change (%, negative = inhibition) at 10uM” value was 13.9%.
`CC1Cc2ccccc2N1S(=O)(=O)c1cccc(C(=O)NCc2ccncc2)c1` (stereo not shown): the “hERG current change (%, negative = inhibition) at 10uM” value was found to be -34.9%.
For `CC(=O)N1c2ccc(S(=O)(=O)N3CCC(C(=O)Nc4cccc(C(F)(F)F)c4)CC3)cc2CC1C` (stereo not shown), the “hERG current change (%, negative = inhibition) at 10uM” value was 11.7%.
Take `O=S(=O)(O)c1cccc(N=Nc2c(O)ccc3ccccc23)c1`: the “hERG current change (%, negative = inhibition) at 10uM” value was 16.4%.
The value for `CCOc1ccc(OCc2cccc(C(=O)O)c2)cc1` was 8.48%; that for `CCOC(=O)c1ccc(NC(=O)c2ccc3c(c2)C(=O)N(CC2CCCO2)C3=O)cc1` (stereo not shown) was -1.87%; that for `CCOCCCNC(=O)CCc1nnc2ccc(N3CCCCC3)nn12` was 11.1%.
The result for `Cc1cc(C(=O)Nc2cccc3ccccc23)c(C)o1` reads 4.69%; that for `COC(=O)c1[nH]c2ccccc2c1NC(=O)C(C)N1CC(C)OC(C)C1` (stereo not shown), 5.31%.
With `CC(C)(C)NC(=O)CSc1nc2ccccc2c(=O)[nH]1`, the “hERG current change (%, negative = inhibition) at 10uM” value was 11.7%.
As to `CNC(=O)/C(C#N)=C/c1c(N2CC(C)OC(C)C2)nc2ccccn2c1=O` (stereo not shown), the “hERG current change (%, negative = inhibition) at 10uM” value was 1.43%.
In the case of `CC(C)Cn1c2nc3ccccc3nc2c2c(=O)n(CCN3CCOCC3)cnc21`, the “hERG current change (%, negative = inhibition) at 10uM” value is listed as -48.1%.
As for `CCN1CCN(c2oc(-c3ccc([N+](=O)[O-])cc3)nc2C#N)CC1`, the “hERG current change (%, negative = inhibition) at 10uM” value is -53.1%.
For the compound `O=S(=O)(Nc1cc(C(F)(F)F)ccc1N1CCOCC1)c1ccccc1`, the “hERG current change (%, negative = inhibition) at 10uM” value is recorded as 4.09%.
For `NC(=O)c1sc2cc(C(F)(F)F)cnc2c1-c1ccccc1`, the “hERG current change (%, negative = inhibition) at 10uM” value is given as 15.5%.
With `CCN1CCN(C(c2ccc(F)cc2)c2nnnn2Cc2ccc3c(c2)OCO3)CC1.Cl` (stereo not shown), the “hERG current change (%, negative = inhibition) at 10uM” value is given as -44%.
`Cc1ccc(CNC(=O)CSc2nc3[nH]ncc3c(=O)[nH]2)cc1`: the “hERG current change (%, negative = inhibition) at 10uM” value is listed as 4.89%.
The result for `COCc1ccc(C(=O)N2CCCC(N(C)Cc3ccccc3)C2)s1` (stereo not shown) reads -8.86%; that for `Cc1cc(N/N=C/c2ccc(F)cc2)nc(NCc2ccccc2)n1`, -64.2%; that for `COc1ccc(OCC(=O)Nc2ccccc2C(=O)N2CCCC2)cc1`, -7.38%.
The result for `c1cc(OCCCN2CCCCC2)ccc1CN1CCCCC1` reads 14.1%; that for `Cc1ccc2c(C(=O)CN3CC(C)CC(C)C3)c(C)[nH]c2c1` (stereo not shown), -51%; that for `O=C(NCc1ccco1)c1ccc(Br)c(S(=O)(=O)N2CCCCC2)c1`, -53%.
With `CCC(=O)c1cn(Cc2ccc(C#N)cc2)c2ccccc12`, the “hERG current change (%, negative = inhibition) at 10uM” value is given as -71.8%.
The result for `CCOC(=O)C1CCCN(C(=O)Cn2cccc2C(=O)c2ccccc2)C1` (stereo not shown) reads -11.5%.
In the case of `COc1ccc2c(c1)C(=O)Cc1ccccc1O2`, the “hERG current change (%, negative = inhibition) at 10uM” value stood at 0.762%.
Consider `CCOC(=O)C1(CCOc2ccccc2)CCN(Cc2ccc(OCC)c(CO)c2)CC1`, for which the “hERG current change (%, negative = inhibition) at 10uM” value was -79.5%.
Consider `NC(=O)C1CCN(CC(=O)N2c3ccccc3CCc3ccccc32)CC1`, for which the “hERG current change (%, negative = inhibition) at 10uM” value is given as 19.3%.
The result for `CC(=O)Nc1cc(C(=O)NCc2ccco2)ccc1Sc1ccc(F)cc1` reads -40.8%.
On to `CCC1CCCCN1CCCNC(=O)c1ccc2nc(N3CCCCC3)sc2c1` (stereo not shown), for which the “hERG current change (%, negative = inhibition) at 10uM” value is recorded as -34%.
For the compound `CC12CCC(=O)N1C(C(=O)OCc1c(Cl)cccc1Cl)CS2` (stereo not shown), the “hERG current change (%, negative = inhibition) at 10uM” value is -4.54%.
On to `O=S(=O)(Nc1ncccn1)c1ccc(NS(=O)(=O)c2cc(Cl)ccc2Cl)cc1`, for which the “hERG current change (%, negative = inhibition) at 10uM” value stood at 31.6%.
The value for `CCOc1ccc(NC(=O)CN(C)C(=O)c2ccc(N3CCOCC3)c([N+](=O)[O-])c2)cc1OCC` was -19.1%.
Take `NC(=O)N/N=C/c1cn(-c2ccccc2)nc1-c1ccccc1`: the “hERG current change (%, negative = inhibition) at 10uM” value was -6.63%.
Consider `Cc1cc(C(=O)CC#N)c(C)n1-c1ccc(OC(F)F)cc1`, for which the “hERG current change (%, negative = inhibition) at 10uM” value stood at -21.5%.
Take `CS(=O)(=O)N(CC(=O)N1CCN(c2ccccc2)CC1)c1cccc(Br)c1`: the “hERG current change (%, negative = inhibition) at 10uM” value is on record as -19.2%.
For `COc1ccc(NC(=O)c2cc3c(=O)n4ccccc4nc3n2C)c(OC)c1`, the “hERG current change (%, negative = inhibition) at 10uM” value is given as 2.99%.
For `C/C(=N\NC(=O)c1nnn(-c2nonc2N)c1-c1ccc2c(c1)OCO2)c1cccs1`, the “hERG current change (%, negative = inhibition) at 10uM” value is reported as 5.22%.
For the compound `CSc1ncccc1C(=O)OCC(=O)Nc1ccc2c(c1)CCC2`, the “hERG current change (%, negative = inhibition) at 10uM” value was 9.67%.
The result for `Br.Cc1ccc(Nc2nc(-c3c(C)nc4ccccn34)cs2)cc1` reads -62.7%; that for `COC(=O)[C@@H](NC(=O)NC1CCCc2ccccc21)C(C)C` (stereo partly shown), 9.47%; that for `Nc1nonc1C(=O)NCCNC(=O)c1cccs1`, -58.7%.
The value for `O=C(NC(=S)NCC1CCCO1)c1cccc([N+](=O)[O-])c1` (stereo not shown) was 2.05%; that for `Cc1ccc(CC(=O)NCCc2ccc(S(N)(=O)=O)cc2)cc1` was 5.87%.
Turning to `Cc1cccc(C)c1OCCN1CCOCC1.O=C(O)C(=O)O`, the “hERG current change (%, negative = inhibition) at 10uM” value is given as -0.56%.
As to `OCC1(CCc2ccccc2)CCN(Cc2ccc3nsnc3c2)CC1`, the “hERG current change (%, negative = inhibition) at 10uM” value was -77.7%.
The value for `O=C(CN1CCN(C(=O)c2cncn2-c2ccc(F)cc2)CC1)Nc1ccccc1C(F)(F)F` was -70%; that for `CC(=O)C1=C(O)C(=O)N(c2cccc(Br)c2)C1c1ccccc1Cl` (stereo not shown) was -4.7%.
For `c1ccc(-c2nc(C3CCCCC3)no2)cc1`, the “hERG current change (%, negative = inhibition) at 10uM” value was -0.00972%.
Consider `COc1cc(Cl)c(C)cc1NC(=O)CSc1nnc(-c2cccnc2)n1Cc1ccco1`, for which the “hERG current change (%, negative = inhibition) at 10uM” value was -56.9%.
Take `Cl.N=c1sccn1CC(=O)Nc1cc(Cl)ccc1[N+](=O)[O-]`: the “hERG current change (%, negative = inhibition) at 10uM” value was 2.64%.
Turning to `CCOc1ccc(N2C(=O)CC(N(O)c3ccccc3)C2=O)cc1` (stereo not shown), the “hERG current change (%, negative = inhibition) at 10uM” value is listed as 2.96%.
The result for `O=C1CS/C(=N\c2ccccn2)N1C1CCCCC1` reads 13.7%; that for `CCC(=O)c1cn(Cc2ccccc2C#N)c2ccccc12`, -24.2%.
The value for `O=C(NC1CCCCCC1)c1ccc(CN2CCOCC2)cc1` was 11.3%; that for `COc1cc(NC(=O)COc2ccc(Br)cc2)ccc1NC(=O)C(C)C` was 4.1%.
For `CCNS(=O)(=O)c1ccc(NC(=S)N2CCc3ccccc32)cc1`, the “hERG current change (%, negative = inhibition) at 10uM” value is 22.9%.
Take `Cc1ccc(-n2c(=O)c3c(C)c(C)sc3n(Cc3cc(=O)n4ccccc4n3)c2=O)cc1C`: the “hERG current change (%, negative = inhibition) at 10uM” value is -4.43%.
Turning to `Cc1cc(C(=O)C(=O)O)c(C)n1-c1ccc(Cl)cc1`, the “hERG current change (%, negative = inhibition) at 10uM” value was found to be -43.4%.
The result for `CCOc1ccc(NC(=O)N2CCC(C(=O)c3ccc(F)cc3)CC2)cc1` reads -20.8%; that for `CCN1CCN(CCc2nc3cc(NC(=O)COc4ccc(Cl)cc4)ccc3n2C)CC1`, -67.6%; that for `COc1ccc2cc(CN(CCCN3CCOCC3)Cc3nnnn3C3CCCC3)c(=O)[nH]c2c1`, -59.7%.
Consider `CCn1c(=O)c2c(nc3n2CCCN3CCc2ccc(OC)c(OC)c2)n(C)c1=O`, for which the “hERG current change (%, negative = inhibition) at 10uM” value was -5.18%.
With `Cc1ccc(SCCNC(=O)c2ccccc2)cc1`, the “hERG current change (%, negative = inhibition) at 10uM” value is given as -0.806%.
As for `O=C(CN1CCCC1)Nc1ccccc1Sc1ccc(Cl)cc1`, the “hERG current change (%, negative = inhibition) at 10uM” value came out at -31.1%.
The result for `CCN(c1ccccc1)P(=O)(Nc1ccccc1)Nc1ccccc1` reads 0.944%.
The value for `Cc1cc(C)nc(NC(=O)c2ccccc2O)n1` was 18.3%.
The value for `COC(=O)c1ccc(C(=O)N2CCCC(N3CCN(c4ccccc4)CC3)C2)nc1` (stereo not shown) was -22.4%.
Regarding `COC(=O)/C(=C/c1ccccc1)NC(=O)c1ccco1`, the “hERG current change (%, negative = inhibition) at 10uM” value came out at 4.23%.
With `COCCn1c(-c2ccc(OC)cc2)cnc1SCC(=O)Nc1cccc2ccccc12`, the “hERG current change (%, negative = inhibition) at 10uM” value came to -21.8%.
On to `O=C(CN1CCN(Cc2ccccc2)CC1)N/N=C/c1ccco1`, for which the “hERG current change (%, negative = inhibition) at 10uM” value is reported as -5.43%.
`Cc1ccc(-c2cc(-c3ccc(C)cc3)[n+](-c3ccc(C(=O)O)cc3)c(-c3ccc(C)cc3)c2)cc1.[O-][Cl+3]([O-])([O-])[O-]`: the “hERG current change (%, negative = inhibition) at 10uM” value amounted to 26.5%.
In the case of `O=C(CSc1nc2ccccc2c(=O)n1Cc1ccc(F)cc1)NCc1cccs1`, the “hERG current change (%, negative = inhibition) at 10uM” value is listed as -14%.
As for `COC(=O)c1ccc(N2CCN(c3ccccc3)CC2)c(NC(=O)C2CC2)c1`, the “hERG current change (%, negative = inhibition) at 10uM” value is -35.6%.
The value for `CC(C)(C)c1cc(Cl)ccc1OCCOCCN1CCCC1.O=C(O)C(=O)O` was -45.8%; that for `CN(CC(=O)Nc1ccccc1C(F)(F)F)C(=O)CC1OC(=O)c2ccccc21` (stereo not shown) was 9.27%.
With `CN(Cc1ccccc1)C(=O)CSc1nnc(-c2ccco2)n1-c1ccccc1`, the “hERG current change (%, negative = inhibition) at 10uM” value is -80.2%.
The value for `NC1=NC(=Nc2ccccc2)c2ccccc21` was 8.33%; that for `CCOC(=O)c1[nH]c(C)c(C(=O)OCCOc2cccc(C)c2)c1C` was 5.99%.
